Source: PubChem BioAssay (several laboratories)
CHT allo act = allosteric activators of human choline transporter CHT; B-score at 10 µM; hit rate 0.49% among 310,000; Q9GZV3; CHT-expressing cells, membrane potential dye, choline EC20; hits give high values; LV-AA mutant CHT in HEK293 cells;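 active = initial fluorescence not abnormally high and integrated response B-score, plate-corrected, over 3 SD above library mean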
Target sequence (Q9GZV3 whole entry, looked up): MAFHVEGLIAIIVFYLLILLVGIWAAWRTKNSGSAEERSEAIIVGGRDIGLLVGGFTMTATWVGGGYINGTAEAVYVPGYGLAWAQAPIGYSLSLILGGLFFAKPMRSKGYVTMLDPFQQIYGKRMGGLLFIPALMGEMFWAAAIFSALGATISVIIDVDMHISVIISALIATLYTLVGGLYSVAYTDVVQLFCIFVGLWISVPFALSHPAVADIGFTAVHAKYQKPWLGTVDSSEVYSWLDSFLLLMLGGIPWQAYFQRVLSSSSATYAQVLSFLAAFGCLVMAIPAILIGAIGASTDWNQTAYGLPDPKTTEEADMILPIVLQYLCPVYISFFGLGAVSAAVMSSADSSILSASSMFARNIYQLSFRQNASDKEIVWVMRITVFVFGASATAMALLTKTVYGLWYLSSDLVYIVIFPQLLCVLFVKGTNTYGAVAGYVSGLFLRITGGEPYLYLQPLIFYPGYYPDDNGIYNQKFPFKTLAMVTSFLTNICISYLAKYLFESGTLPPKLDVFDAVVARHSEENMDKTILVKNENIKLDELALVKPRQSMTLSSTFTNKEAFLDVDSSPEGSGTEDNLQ
EP2 antag = inhibitors of human EP2 prostaglandin E2 receptor | P43116 | C6 glioma cells expressing human EP2, cAMP TR-FRET; cells stimulated with saturating PGE2 | inhibition, % at 25 µM | hit rate 0.52% among 260,000;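 active = percent inhibition above 40 after rounding to a whole number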;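 also: rat C6 glioma host cells with rolipram phosphodiesterase inhibitor present; the protocol text gives 20 µM as final concentration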
CHT block = inhibits the human high affinity choline transporter | hit rate 0.86% among 310,000 | B-score at 10 µM | CHT-expressing cells, membrane potential dye, choline response; hits give low values | Q9GZV3 | AID 488975;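 active = B-score over 3 SD under the library average, and starting fluorescence ratio not unusually high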;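 also: choline stimulus applied at its EC90 after an EC20 pre-addition; B-score computed on integrated fluorescence ratio after choline addition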
EP2 modulator = EP2 receptor (human) modulation | P43116 | EP2-expressing cells, cAMP HTRF FRET, PGE2 co-stimulation | induction, % at 25 µM | hit rate 0.83% among 260,000;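 active = compounds whose cAMP rise, as percent of the full-agonist control response, exceeds 60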;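 also: rat C6 glioma line stably carrying human EP2 under a CMV promoter; the protocol text gives 20 µM as final concentration; 100% = response of wells given 1 µM PGE2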
CHT inh conf = confirmation of human choline transporter CHT inhibitors; CHT activity remaining % of control (hits give low values), % at 10 µM; CHT-expressing cells, choline membrane potential dye; LV-to-AA substituted CHT, HEK293 cells; AID 493221; hit rate 70% among 2,400; shares compounds with CHT block;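 active = choline transporter activity left, mean of duplicates at 10 µM, below buffer-only control mean minus 3 SD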;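 also: depolarization triggered by choline at its EC90 following an EC20 pre-addition; 0% = hemicholinium-3 full block and 100% = buffer-only control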
HEK293 MPD ctr = counter-screen for CHT inhibitors: effect in parental HEK293 cells | shares compounds with CHT block | membrane potential dye, choline response; active = decrease or increase beyond buffer ±3SD | membrane potential ratio readout (active if shifted either direction beyond buffer ±3SD; no single direction) at 10 µM | hit rate 4% among 2,400 | AID 493222;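 also: parental cells lack the transporter so any hit is non-specific; ratio is peak minus trough fluorescence over baseline after EC90 choline challenge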
* hit, by the source's call; i = inactive; / = not tested or not shown. A selection: hits, their analogues and other compounds. The true share with any hit is near 2%.

SMILES	CHT allo act	EP2 antag	CHT block	EP2 modulator	CHT inh conf	HEK293 MPD ctr
CCOCCCn1c(=S)[nH]c2cc(C(=O)N3CCN(C)CC3)ccc2c1=O	i	5	i	-2	/	/
Cc1ccc2c(c1)N(CCCC(=O)NCC1COc3ccccc3O1)C(=O)CO2 (stereo unspecified)	i	8	-8.9*	-38	21%*	i
CC(C)(C)Nc1nc(Cl)nc(N(C#N)CN2C(=O)c3ccccc3S2(=O)=O)n1	i	11	-5.6*	-34	57%*	i
CCOc1ccc(C(=O)C[n+]2cccc3cc(C)ccc32)cc1	i	/	i	/	/	/
COc1cc(N(C)C)c([N+](=O)[O-])cc1C(=O)NC(C)CNc1ccc([N+](=O)[O-])cc1Cl (stereo unspecified)	i	9	-5.6*	-4	i	i
O=c1nc(N/N=C/c2ccccn2)cn[nH]1	i	3	i	33	/	/
CC1(C)CC(=O)C=C(Nc2cccc(Cl)c2Cl)C1	i	/	-5*	/	63%*	i
CN1CCC(NC(=O)NC2CCCCC2)CC1	i	5	i	12	/	/
O=C1C(Cl)=C(NCCN2CCCCC2)C(=O)c2ccccc21	i	17	i	-92	/	/
COP(=O)(OC)c1nc(-c2ccccc2)oc1NCc1ccccc1	i	4	i	44	/	/
Cc1ccc(-c2nnn(CC(=O)N(c3ccccc3C)C(C(=O)NC(C)(C)C)c3ccco3)n2)o1 (stereo unspecified)	/	11	/	36	/	/
CC(c1ccco1)N(C(=O)c1ccccc1NS(=O)(=O)c1ccc(Cl)c([N+](=O)[O-])c1)c1ccccn1 (stereo unspecified)	i	5	-7.8*	-21	66%*	i
CC(C)c1nc2oc3c(N(C)CCO)ncnc3c2c2c1CCC2	i	7	-5.7*	7	i	i
C=CCSc1nnc(-c2ccccc2N=Cc2c(C)[nH]n(-c3ccccc3)c2=O)c(=O)[nH]1	i	8	i	2	/	/
Cc1ccc(-c2nc(Cl)nc3ccccc23)cc1	i	20	i	47	/	/
CC1CCN(CCNC(=O)CCS(=O)(=O)c2ccc(Br)cc2)CC1	i	8	-5.3*	-1	i	i
CC/C(=C(/CC)c1ccc(O)cc1)c1ccc(O)cc1	i	20	-7.4*	-36	55%*	i
CCCc1nc2oc(C(=O)OCC)c(N)c2c2c1COC(C)(C)C2	i	7	-6.3*	/	33%*	i
COCCNC(=S)NNc1ncnc2sc3c(c12)CCCC3	/	8	/	-21	/	/
COc1ccc(C(=O)c2cc([N+](=O)[O-])ccc2N2CCN(C)CC2)cc1	i	3	-6.9*	-34	44%*	4.7*
CSc1nnc(-c2sccc2OCc2ccccc2)n1C	i	9	-7.3*	10	55%*	-9.6*
CCc1ccccc1NC(=O)CSc1nnnn1-c1ccc(OC)c(OC)c1	/	10	/	-41	/	/
COc1ccc(Cl)cc1C(=O)OCC(=O)Nc1ccc2c(c1)OCO2	/	2	/	-56	/	/
Cc1cccc(CN2CCc3c(nc(N4CCC(C)CC4)[nH]c3=O)C2)c1	/	/	/	-29	/	/
CCN1C(=O)N[C@@H](c2ccccc2)[C@H](C(=O)OC)[C@H]1C	i	7	i	/	/	/
SMILES	CHT allo act	EP2 antag	CHT block	EP2 modulator	CHT inh conf	HEK293 MPD ctr
COc1ccc(S(=O)(=O)c2cnc3ccc(OC)cc3c2N2CCC3(CC2)OCCO3)cc1	i	9	-9.7*	20	23%*	i
Cc1[nH]cnc1CN(Cc1ccc(F)cc1)C1CC(C)(C)NC(C)(C)C1	/	4	/	-33	/	/
Cc1ccc(N2CCCC2=O)cc1S(=O)(=O)Nc1ccc2c(c1)oc(=O)n2C	/	3	/	-19	/	/
CCOc1ccc(C2NC(=O)c3sc(=S)n(-c4ccccc4)c3N2)cc1 (stereo unspecified)	i	6	-4.9*	-41	i	i
COc1ccc(N2CC(C(=O)OCC(=O)Nc3cc(C)cc(C)c3)CC2=O)cc1 (stereo unspecified)	/	2	/	-69	/	/
Cc1ccccc1CNc1ccc(C(CC(N)=O)NC(=O)c2ccccc2)cc1[N+](=O)[O-] (stereo unspecified)	i	14	-5.4*	5	i	i
CC1(C(=O)N2CCC(CC3CC(c4ccc(Cl)cc4)=NO3)(C(=O)NCC3CCCCC3)CC2)CC1 (stereo unspecified)	i	/	-5.2*	/	71%*	i
Cn1nc(C(C)(C)C)cc1C(=O)Nc1nnc(C(C)(C)C)s1	/	10	/	-20	/	/
Clc1ccccc1OCc1nc(-c2ccncc2)no1	i	13	-6.4*	-16	16%*	-11*
Cc1c(Cl)cccc1NC(=O)CSc1nc(O)cc(=O)[nH]1	/	10	/	-9	/	/
N=c1n(CCN2CCCCC2)c2ccccc2n1CC(=O)c1ccc(Cl)c(Cl)c1	i	7	-5.4*	-30	i	i
O=C(NCCN1CCC(O)(c2ccc(F)cc2)CC1)c1nccc2ccccc12	/	10	/	-48	/	/
CCN1CCN(c2cc(C)c3cc(NC(=S)NCCCN4CCc5ccccc5C4)ccc3n2)CC1	i	4	-5.4*	-89	31%*	2.8*
O=C(CN1C(=O)S/C(=C\c2cccc(Cl)c2)C1=O)NCCCn1ccnc1	i	/	-5.8*	/	56%*	i
O=C1C(=O)N(CCN2CCOCC2)C(c2cccnc2)/C1=C(/O)c1ccc(Cl)cc1 (stereo unspecified)	i	7	-9.5*	14	i	i
COc1ccc(-n2nnc(C(C)=O)c2NCc2cccc(OC)c2)cc1	/	/	/	-86	/	/
CC(C)Nc1nc(Cl)nc(N(C#N)CN2C(=O)c3ccccc3S2(=O)=O)n1	i	10	i	-30	/	/
CSc1ccc(CCNC(=O)CCc2nnc3ccc(N4CCCC4)nn23)cc1	i	/	-5.3*	/	i	i
C=C(C)Cn1c(N(C)Cc2ccccc2)nc2c1c(=O)n(C)c(=O)n2C	/	5	/	-30	/	/
Cc1ccccc1CSc1nc2c(cc1C#N)CCC2	/	17	/	31	/	/
COc1ccc(C2SCC(=O)N2CCc2ccc(OC)c(OC)c2)cc1 (stereo unspecified)	i	5	-6*	-85	43%*	i
CCOC(=O)c1c(NC(=O)CCCl)sc(C(=O)OC)c1C	/	17	/	26	/	/
CCOC(=O)c1cn2nc(N3CCCCC3)ccc2n1	i	9	i	2	/	/
CCN(CC(=O)Nc1ccc2c(c1)CCC2)Cc1nc2ccccc2c(=O)[nH]1	i	9	-5.1*	18	i	i
C=CCNC(=O)c1ccc(C2SCC(=O)N2Cc2ccccc2)cc1 (stereo unspecified)	i	8	-7*	-2	70%*	i
